# Assay results published in PubChem BioAssay (Tox21).
# Records with an inconclusive call do not appear. Where a call stands in place of a potency, no number is given. Active and inactive are the calls of the source. Calls follow the shape of the dose curve; as a rule, active = well fitted inhibition curve with a large enough effect in the signal ratio in the repeat runs, with a control signal flat; inconclusive = weak or mixed curves, or effect the other way; inactive = flat fitted curve, though single readings scatter; the % refers to the signal ratio.
# Biological target: D(2) dopamine receptor (Homo sapiens) (UniProt P14416)
# Assay: Dopamine D2 receptor (DRD2) small molecule antagonists, cell-based qHTS assay (AID 1963595)
# Conditions: HEK293-DRD2 cAMP HTRF antagonist mode; series mostly up to 92.4 µM
# Description: National Center for Advancing Translational Sciences [NCATS]
# Division of Preclinical Innovation [DPI]
# U.S. Environmental Protection Agency [EPA]
# National Institutes of Environmental Health Sciences [NIEHS]
# National Toxicology Program [NTP]
# U.S. Food and Drug Administration [FDA]
# DRD2 is the D2 subtype of the dopamine receptor, which is coupled to Gi subtype of G protein-coupled receptor. This G protein-coupled receptor inhibits adenylyl cyclase activity. The DRD2-HEK293 cell line stably expressing D2 dopamine receptor can be used for screening agonists and antagonists of interactions between D2 and its ligands. The Hek293-DRD2 cAMP assay is based on HTRF technology. It measures changes of cAMP accumulation in response to Gi coupled GPCR activation or inhibition.
# Tox21 Assay Protocol Summary:
# DRD2-Hek293 cells were dispensed at 600 cells/3uL/well in 1536-well white plates using a Multidrop Dispenser. After the assay plates were incubated at a 37 C/5% CO2 incubator for 24 h, 1 uL of Ro20-1724 at final concentration of 0.1 mM was transferred to the assay plate by a Flying Reagent Dispenser. Following Ro20-1724 addition, 23 nL of compound dissolved in DMSO, positive controls or DMSO only was added to the assay plates via Wako pintool station. The assay plates were incubated at room temperature for 10 min. Next, 1 uL of mixture of NKH477 (final concentration at 200 nM) and quinpirole (final concentration at 12 nM) was added into the plates. After the assay plates were incubated at room temperature for an additional 30 min, 2.5 ul/well of cAMP-d2 and 2.5 ul/well of anti-cAMP-cryptate were added respectively into the assay plates using a Flying Reagent Dispenser. The plates were incubated at room temperature for 1 h. The fluorescence intensity in the plates was measured at 340 nm excitation and 665 & 620 nm emission by an Envision plate reader.
# Potency is read from the fitted curve at half-maximal effect.
# Chain of D(2) dopamine receptor (Homo sapiens) (P14416 whole entry, looked up): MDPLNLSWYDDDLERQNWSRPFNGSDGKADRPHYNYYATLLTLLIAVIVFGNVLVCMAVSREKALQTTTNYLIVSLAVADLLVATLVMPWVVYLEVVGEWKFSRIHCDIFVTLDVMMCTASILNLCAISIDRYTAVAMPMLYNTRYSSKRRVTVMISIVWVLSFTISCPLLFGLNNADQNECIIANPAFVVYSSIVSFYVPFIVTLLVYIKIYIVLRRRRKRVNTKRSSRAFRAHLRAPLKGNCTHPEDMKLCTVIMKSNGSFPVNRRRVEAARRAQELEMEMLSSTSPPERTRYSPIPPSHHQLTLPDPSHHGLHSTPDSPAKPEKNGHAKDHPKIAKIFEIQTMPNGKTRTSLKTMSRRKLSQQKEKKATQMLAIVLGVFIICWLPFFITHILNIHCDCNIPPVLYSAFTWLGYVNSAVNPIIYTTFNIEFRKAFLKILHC
Compound,Potency,"activity change, negative = inhibition"
CCCSP(=O)(OCC)Oc1ccc(Br)cc1Cl (stereo not given),inactive,–
CC1Sc2c(C(=O)O)c(=O)c3cc(F)c(N4CCNCC4)cc3n21 (stereo not given),inactive,–
Clc1ccc(CSC(Cn2ccnc2)c2ccc(Cl)cc2Cl)cc1 (stereo not given),inactive,–
O=c1c(C2CC(c3ccc(-c4ccc(Br)cc4)cc3)Cc3ccccc32)c(O)sc2ccccc12 (stereo not given),inactive,–
Brc1ccccc1,inactive,–
COc1ccc2c(C(=O)c3ccc(Cl)cc3)c(C)n(CC(=O)O)c2c1,inactive,–
NC(=O)C(Cl)(Cl)Cl,inactive,–
CC(C)[C@@H](C(=O)O[C@@H](C#N)c1cccc(Oc2ccccc2)c1)c1ccc(Cl)cc1,inactive,–
C=C(C)C(=O)OCCCCOC(=O)C(=C)C,inactive,–
CCCCN(CCCC)C(=S)[S-].CCCCN(CCCC)C(=S)[S-].[Zn+2],inactive,–
CCSC(=O)Cl,inactive,–
C[C@]12Cc3nonc3C[C@@H]1CC[C@@H]1[C@@H]2CC[C@@]2(C)[C@H]1CC[C@]2(C)O,inactive,–
CN(C)S(=O)(=O)N(SC(F)(Cl)Cl)c1ccccc1,5.45 µM (active),–
Cc1ccccc1C(=O)Nc1cccc(OC(C)C)c1,inactive,–
Cl/C=C\Cl,inactive,–
CC(C)(OO)c1ccccc1,inactive,–
CCCCC(CC)COC(=O)OOC(C)(C)C (stereo not given),inactive,–
C[C@H](N)C(=O)c1ccccc1,inactive,–
CCOC(=O)NC(=S)Nc1ccccc1NC(=S)NC(=O)OCC,inactive,–
CNC(=O)Oc1cc(C)cc(C(C)C)c1,inactive,–

Compound,Potency,"activity change, negative = inhibition"
C=CC(=O)OCCN(C)C,inactive,–
CC(Oc1cc(Cl)c(Cl)cc1Cl)C(=O)O (stereo not given),inactive,–
CC(=O)CCc1ccc2c(c1)OCO2,inactive,–
CCOC(=O)c1cn2nc(OP(=S)(OCC)OCC)cc2nc1C,inactive,–
ClC(Br)Br,inactive,–
O=C(Oc1ccc(Br)cc1)N1CCN2CCC1CC2,inactive,–
CCOC(=O)COc1ccc(Cl)cc1Cl,inactive,–
ClC(Cl)C(Cl)Cl,inactive,–
c1ccc2c(c1)[nH]c1cnccc12,inactive,–
O=c1ssc(Cl)c1Cl,inactive,–
OCC(c1ccc(Cl)cc1)c1ccc(Cl)cc1,inactive,–
COC1=CC(=O)O[C@@H](/C=C/c2ccccc2)C1,inactive,–
O=C(CBr)Nc1ccc(Cl)cc1C(=O)c1ccccc1F,inactive,–
C[CH2][Hg][N]1C(=O)C2C(C1=O)C1(Cl)C(Cl)=C(Cl)C2(Cl)C1(Cl)Cl (stereo not given),–,2.84% [at 18.9 µM] (inactive)
O=C(O)c1c(Cl)ccc2cc(Cl)cnc12,inactive,–
CCC(C)c1cc(C(C)(C)C)cc(-n2nc3ccccc3n2)c1O (stereo not given),inactive,–
CCCCCCCCCC[N+](C)(C)CCCCCCCCCC,27.3 µM (active),–
CCN(C(C)=O)c1cccc(-c2ccnc3c(C#N)cnn23)c1,inactive,–
CN(C)C1CCCCC1,inactive,–
CCCCNC(=O)OCC#CI,68.6 µM (active),–
